# From PubChem BioAssay (NCI)
# Compounds without any hit were thinned out: in the full panel of roughly 83,000, 20% have a hit.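 A percent growth of 40 corresponds to 60% growth inhibition; 0 means no net growth; -100 means all cells died. Active threshold: below 10.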 Values without a mark were called inactive. Active and inactive are the calls of the source.
# Tested on: OVCAR-4 ovarian
# Assay: NCI-60 one-dose screen, 48 h (100 = growth as untreated, 0 = no growth, -100 = all killed)
# Settings: 10 µM
# Protocol: Growth inhibition of the OVCAR-4 human tumor cell line is measured as a screen for anti-cancer activity. Cells are grown in 96 well plates and exposed to the test compound for 48 hours. Compounds are tested at a single concentration, which is 10^-5 M for most compounds. The reported endpoint is percent growth (GI% or GIPRCNT), where numbers from 0 - 100% represent growth inhibition, and numbers from -100% - 0 represent cell death. For example, a value of 40 represents 60% growth inhibition. A value of 0 means no net growth occurred over the course of the experiment. A value of -40 indicates 40% of cells at the beginning of the experiment died by the end of the experiment. A value of -100 means all cells are dead at the end of the experiment.
# NCI-60 Human Tumor Cell Lines Screen was performed using the standard one-dose NCI protocol, which is described in more detail at https://dtp.cancer.gov/discovery_development/nci-60/default.htm.
# Compounds with GIPRCNT values below 10 were considered active. Activity score was based on GIPRCNT using the following formula: […]
# Score is 0 for GIPRCNT values of 100 or above, 50 for GIPRCNT values of 0, and 100 for GIPRCNT values of -100.
row,Structure (SMILES),growth
1,O=C1NC2C=CC=CC2/C1=C1/SC(=S)N(C2CC(=O)N(c3ccc(Br)cc3)C2=O)C1=O (stereo not given),93.1%
2,CC1(C)CC(=O)C2=C(C1)N(Cc1ccc(C(=O)O)cc1)C1=C(C(=O)CC(C)(C)C1)C2c1ccc(Cl)cc1,99.5%
3,O=C(c1ccc(Cl)cc1)C(c1c[nH]c2ccccc12)c1c[nH]c2ccccc12,7.15% (active)
4,O=C(Nc1ccc(OCC(=O)c2ccc(Cl)cc2)cc1)Nc1ccc(Cl)c(C(F)(F)F)c1,38.1%
5,Fc1ccc(-c2csc(Nc3cccc(Nc4nc(-c5ccc(F)cc5)cs4)c3)n2)cc1,55.7%
6,Cn1cc(-c2nnc(N)nc2-c2c[nH]c3ccccc23)c2cc(Br)cnc21,46.5%
7,CCOC(=O)C1=C(N)N(c2ccc(C)cc2)C2=C(C(=O)CC(C)(C)C2)C1c1ccccc1Br (stereo not given),83.2%
8,COc1ccc(NCc2cn(-c3ccc(C(=O)O)cc3)nc2-c2ccc(F)cc2)cc1C(F)(F)F,57.2%
9,C#C[C@]1(O)CC[C@H]2[C@@H]3CC=C4c5sc(Nc6ccc(N(C)C)cc6)nc5CC[C@]4(C)[C@H]3CC[C@@]21C,36.1%
10,Cc1cc(N=C2NC(=O)S/C2=C\c2ccc(F)cc2)n[nH]1,22.7%
11,Fc1ccc(/C=C/c2nc3ccccc3n3c(-c4ccc(Cl)cc4)nnc23)cc1,69%
12,Cc1ccc(-c2nc(C#N)c(S(=O)(=O)N3CCN(S(C)(=O)=O)CC3)o2)cc1,48.1%
13,C#CCOc1cc(N(CC)CC)ccc1C(C(=O)NC(C)(C)C)N(C(=O)C1CCc2cc(F)ccc2O1)c1ccc(F)cc1F (stereo not given),43.7%
14,O=C1NC(=S)S/C1=C\c1cn(-c2ccccc2)nc1-c1ccc([N+](=O)[O-])cc1,15%
15,COc1cccc(C(=O)CSc2nc(-c3ccc(OCc4ccccc4)c(OC)c3)c(C#N)c(=O)[nH]2)c1,96.8%
16,Cn1cc(-c2cc(N)n3nc(-c4cn(C)c5ccccc45)cc3n2)c2cc(F)ccc21,-38.2% (active)
17,Cc1ccc(S(=O)(=O)N2CCN(S(=O)(=O)c3oc(-c4ccccc4)nc3C#N)CC2)cc1,71.8%
18,C#C[C@]1(O)CC[C@H]2[C@@H]3CC=C4c5sc(Nc6ccc(C(F)(F)F)cn6)nc5CC[C@]4(C)[C@H]3CC[C@@]21C,20%
19,O=C(c1ccc(F)cc1)C(c1c[nH]c2ccccc12)c1c[nH]c2ccccc12,55.9%
20,COc1ccc(Cn2cc(C#N)c(N)c2C(C)=O)c(OC)c1,110%

row,Structure (SMILES),growth
1,COc1cc(C2CC(c3ccc(Oc4ccc(Cl)cc4)cc3)=NN2c2nc(-c3ccc(Cl)cc3)c(C#N)c(N3CCOCC3)n2)cc(OC)c1OC (stereo not given),103%
2,O=C(c1ccccc1)c1ccc2nc(-c3ccccc3Br)[nH]c2c1,-54.8% (active)
3,COc1ccc(C2c3sc4ccc(C)cc4c3Oc3nc(N)nc(N)c32)cc1 (stereo not given),85.8%
4,CC1(C)CC[C@]2(C(=O)O)CC[C@]3(C)C(=CCC4[C@@]5(C)C[C@@H](O)[C@@H]6OC(c7cccc(F)c7)OC[C@@]6(C)C5CC[C@]43C)C2C1 (stereo not given in full),54.6%
5,CC(C)(C)c1cc(/C=C2\S/C(=N/c3ncn[nH]3)NC2=O)cc(C(C)(C)C)c1O,33.8%
6,O=C(CN1CCN(c2ncnc3c2cnn3-c2ccccc2)CC1)Nc1ccc(Cl)cc1,44.5%
7,COc1ccc(Cc2nn(CC(=O)N/N=C/c3ccc([N+](=O)[O-])cc3)c(=O)c3c(C)noc23)cc1,1.77% (active)
8,COc1cc(-c2nc3ccc(C)cc3[nH]2)ccc1OCc1nnc(-c2ccccc2Br)o1,80.7%
9,Cn1cc(/C=C(/SS/C(=C/c2cn(C)c3cccc(C(=O)O)c23)C(=O)O)C(=O)O)c2c(C(=O)O)cccc21,99.6%
10,Cc1cc(N=C2NC(=O)/C(=C/c3cc(C(C)(C)C)c(O)c(C(C)(C)C)c3)S2)n[nH]1,-42.7% (active)
11,O=C(CSc1nc2ccccc2c(=O)n1-c1ccc(Cl)cc1)Nc1ccc(-c2nc3ccc([N+](=O)[O-])cc3[nH]2)cc1,-12.1% (active)
12,CCn1c(SCC(=O)Nc2ccc(-c3nc4ccccc4[nH]3)cc2)nc2ccccc2c1=O,-84.1% (active)
13,COC(=O)CNC(=O)COc1c(OC)c(OC)cc2oc(-c3cccc(C(=O)Nc4ccc(Cl)cc4)c3)cc(=O)c12,6.23% (active)
14,COc1ccc(Cc2nn(CC(=O)N/N=C/c3ccc(Br)cc3)c(=O)c3c(C)noc23)cc1,-44% (active)
15,CCOC(=O)c1ccc(NC(=O)CSC(CC(=O)c2sc(Nc3ccccn3)nc2C)c2ccccc2F)cc1 (stereo not given),41.1%
16,O=C(CSc1nc2ccccc2c(=O)n1-c1ccc(Cl)cc1)Nc1ccc(-c2nc3ccccc3[nH]2)cc1,-75.6% (active)
17,C#C[C@]1(O)CC[C@H]2[C@@H]3CC=C4c5sc(Nc6cc(C)cc(C)n6)nc5CC[C@]4(C)[C@H]3CC[C@@]21C,25.6%
18,O=C(Nc1ccc(Oc2ncnc3scc(Nc4n[nH]c(=S)s4)c23)cc1)C1(C(=O)Nc2cccc(C(F)(F)F)c2)CC1,108%
19,Cc1ccc2sc3c(c2c1)Oc1nc[nH]c(=O)c1C3c1cccc(F)c1 (stereo not given),91.7%
20,O=C(CN1CCN(c2ncnc3c2cnn3-c2ccccc2)CC1)Nc1ccc(Br)cc1,56.5%
